# According to PubChem BioAssay:
# Where “and” joins values, the source holds several entries; their conditions need not be identical. Identical values can stand only once. Calls of active or inactive are those of the source. Unless noted, the rule behind the calls is not given here.
# What was measured:
# [1] = system: Hepatitis C virus NS3 helicase; assay: HCV NS3 helicase inhibitors, primary screen, biochemical, fluorescence polarization, LOPAC1280 library (AID 687035; in the data active = inhibition above about 37%); conditions: Purified HCV NS3 helicase, Cy5-dT15 ssDNA binding fluorescence polarization; stronger effect = higher value; concentration not given here
# [2] = Cy5 fluorescence quenching or enhancement artefacts, artefact control for HCV NS3 helicase inhibitor project, biochemical, LOPAC1280 (AID 687037); conditions: Cy5-DNA-NS3h complex fluorescence interference counterscreen
# [3] = system: Aerobactin synthetase IucA (Klebsiella pneumoniae); assay: IucA aerobactin synthetase inhibitors, biochemical, Tocris library, absorbance (AID 1345561); conditions: purified IucA enzyme assay, absorbance (OD) read-out; stronger effect = lower value;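 tested at 8 µM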;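 note: 100% = enzyme without compound and 0% = no enzyme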
# [4] = phospholipid biosynthesis inhibitors in animal cells, primary screen, cell-based, LOPAC library, screen 4 (AID 1347384); conditions: phospholipid biosynthesis inhibition screen, at 10 µM
# [5] = survival rescue of mitochondrial mutant cells in low glucose, primary screen, MELAS cybrids, Rieske KO mouse fibroblasts, CellTiter-Glo (AID 1508586;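 active = mean z-score across replicates of 1.96 or higher in either the MELAS or the Rieske mutant cell line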;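 note: z relative to plate mean and SD of compound and empty wells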)
# [6] = viability rescue of complex I mutant cybrids, primary screen, cell-based, galactose medium, ATP luminescence (AID 1645843;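 active = z-score of at least 1.8 in each of two replicates, scored against plate mean and spread of sample wells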;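 note: positive z means more ATP and so rescue of galactose-driven cybrid death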); conditions: complex I mutant cybrid cells, 72 h, stronger effect = higher value
# [7] = LFS_MB_P medulloblastoma growth inhibition, cell-based, chromothripsis tumors, cisplatin or BGB combos (AID 1671449; in the data active = inhibition above about 80%;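 note: cells exposed for 96 hours; 0% = vehicle DMSO and 100% = killing by high DMSO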); conditions: LFS_MB_P medulloblastoma cells
# [8] = HDN33 neuroblastoma growth inhibition, cell-based, chromothripsis tumors, cisplatin or BGB combos (AID 1671450; in the data active = inhibition above about 80%;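 note: cells exposed to compound for four days; 0% = vehicle DMSO and 100% = cell killing by high DMSO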); conditions: HDN33 neuroblastoma cells, stronger effect = higher value
# [9] = ICB984 medulloblastoma cell growth inhibition, synergistic combos for chromothripsis tumors, cisplatin or BGB combos (AID 1671451); conditions: ICB984 medulloblastoma cells, drug combinations, stronger effect = higher value;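 note: cells exposed for 96 hours before readout; 0% = vehicle DMSO and 100% = killing by high DMSO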
# [10] = LFS_MB_1R medulloblastoma cell growth inhibition, synergistic combos for chromothripsis tumors, cisplatin or BGB combos (AID 1671452; in the data active = inhibition above about 80%;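 note: cells exposed for 96 hours before readout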); conditions: LFS_MB_1R medulloblastoma cells, stronger effect = higher value
# [11] = HTB85 osteosarcoma cell growth inhibition, synergistic combos for chromothripsis tumors, BGB or cisplatin IC20 combos (AID 1671453; in the data active = inhibition above about 80%;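 note: cells exposed for 96 hours before readout; 0% = vehicle DMSO and 100% = high DMSO killing control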); conditions: HTB85 osteosarcoma cells, drug combinations, stronger effect = higher value
# [12] = CRL2098 osteosarcoma cell growth inhibition, synergistic combos for chromothripsis tumors, BGB or cisplatin IC20 combos (AID 1671454; in the data active = inhibition above about 80%;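 note: cells exposed for 96 h before readout; 0% = vehicle DMSO and 100% = killing by high DMSO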); conditions: CRL2098 osteosarcoma cells, drug combinations, stronger effect = higher value
# [13] = HD-MB03 medulloblastoma cell growth inhibition, synergistic combos for chromothripsis tumors, BGB or cisplatin IC20 combos (AID 1671455; in the data active = inhibition above about 83%;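 note: 0% = vehicle DMSO and 100% = high DMSO as cytotoxic control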); conditions: HD-MB03 medulloblastoma cells, stronger effect = higher value
# [14] = UWB1.289 ovarian carcinoma cell growth inhibition, synergistic combos for chromothripsis tumors, BGB or cisplatin combos (AID 1671456; in the data active = inhibition above about 80%;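 note: cells exposed to compound for four days; 0% = vehicle DMSO and 100% = killing by high DMSO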); conditions: UWB1.289 ovarian carcinoma cells, stronger effect = higher value
# [15] = LFS_MB_2R medulloblastoma cell growth inhibition, synergistic combos for chromothripsis tumors, cisplatin combos (AID 1671457; in the data active = inhibition above about 80%;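 note: cells exposed to compound for four days before readout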); conditions: LFS_MB_2R medulloblastoma cells, stronger effect = higher value
# [16] = MDA-MB-436 breast carcinoma cell growth inhibition, synergistic combos for chromothripsis tumors, BGB or cisplatin combos (AID 1671458); conditions: MDA-MB-436 breast carcinoma growth inhibition, drug combinations, stronger effect = higher value;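 note: cells exposed for 96 hours; 0% = vehicle DMSO and 100% = killing by high DMSO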
# [17] = UWB1.289_BRCA1 ovarian cancer growth, cell-based, BGB or cisplatin combinations (AID 1671459; in the data active = inhibition above about 80%); conditions: UWB1.289 BRCA1 ovarian carcinoma, drug combinations, stronger effect = higher value
# [18] = human astrocyte viability loss, single and combined drugs, cytotoxicity control for chromothriptic childhood tumor combination screen, cell-based, BGB or cisplatin IC20 combos (AID 1671460; in the data active = inhibition above about 80%;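 note: cells exposed to compounds for 96 hours before viability readout; 0% = vehicle and 100% = killing control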); conditions: Human astrocytes, drug combinations, stronger effect = higher value
# [19] = growth inhibition of BT084 medulloblastoma cells, cell-based, ICGC_MB145, cisplatin and BGB IC40 combos (AID 1671461; in the data active = inhibition above about 80%;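 note: cells exposed to drugs for 96 hours; 0% = vehicle DMSO and 100% = high DMSO full killing control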); conditions: drug combinations, stronger effect = higher value
# [20] = growth inhibition of RCMB18 medulloblastoma cells, cell-based, cisplatin and BGB IC40 combos (AID 1671462; in the data active = inhibition above about 80%;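 note: cells exposed to compound for four days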); conditions: stronger effect = higher value
# [21] = growth inhibition of CRL1545 osteosarcoma cells, cell-based, cisplatin and BGB IC20 combos (AID 1671464; in the data active = inhibition above about 80%;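 note: cells exposed to compound for 96 hours before readout; 0% = vehicle DMSO and 100% = high DMSO killing control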); conditions: stronger effect = higher value
# [22] = hESC survival regulators, cell-based (AID 493140); conditions: human embryonic stem cell survival screen; stronger effect = higher value;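 note: cells exposed to compounds for four days before counting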
# [23] = sensitizers of A549 cells to miR-34 induction, primary screen, imaging, A549 dox-inducible miR-34, nuclei and caspase counts (AID 1347080;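 active = compounds whose cell count with miR-34 switched on is under 0.7 times the count with it off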); conditions: A549 miR-34 inducible, Hoechst nuclei count, 48 h
# [24] = circadian clock period modulators, cell-based, LOPAC library, luminescence reporter (AID 2774); conditions: circadian reporter cells, at 7 µM, actives lie on both sides;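 note: values are relative to mean of DMSO wells on each plate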
# [25] = inhibitors of Cryptococcus chitosan production, flow cytometry, Cibacron Brilliant Red staining (AID 1347148); conditions: Cryptococcus neoformans chitosan, stronger effect = lower value; at 10 µM unless noted;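 note: compound exposure lasted three days at 37 degrees C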
# [26] = measured here: combination with BGB IC40, at 0.05 µM
# [27] = measured here: with BGB IC20 combination, at 0.5 µM
# [28] = measured here: with cisplatin IC20 combination, at 0.5 µM
# [29] = measured here: combination with cisplatin, at 0.5 µM
# [30] = measured here: combination with cisplatin, at 5 µM
# [31] = stronger effect = lower value, cell number ratio, induced over uninduced
# [32] = measured here: relative caspase fold change +Dox/-Dox
# [33] = measured here: total cells with miR-34 induction, stronger effect = lower value
# [34] = measured here: total cells without miR-34 induction
structure (smiles),measurement,setting,value
O=C(Nc1ccncc1)c1cc([N+](=O)[O-])ccc1Cl,inhibition,[1],0% (inactive)
same,fluorescence ratio (interference),[2],1 (inactive)
same,remaining activity,[3],127% (inactive)
same,outcome,[4],inactive
same,z-score,"[5]; MELAS cybrid survival, CellTiter-Glo 48 h, stronger effect = higher value",0.0073 (inactive)
same,z-score,"[5]; Rieske KO mouse fibroblast survival, CellTiter-Glo 72 h",-0.438
same,z-score,[6],-1.12 (inactive) and -0.63 (inactive)
same,inhibition,"[7]; at 0.5 µM, stronger effect = higher value",-6.15% (inactive)
same,inhibition,"[7]; measured here: combination with BGB IC20, at 0.005 µM",-50.3%
same,inhibition,"[7]; measured here: combination with BGB IC40, at 0.005 µM",-79.8%
same,inhibition,[7]; [26],-56.1%
same,inhibition,"[7]; measured here: combination with cisplatin, at 0.5 µM, stronger effect = higher value",-30.4%
same,inhibition,"[7]; measured here: combination with cisplatin, at 5 µM, stronger effect = higher value",-22.9%
same,inhibition,"[8]; BGB combo, at 5 µM",-13.6%
same,inhibition,[8]; at 0.5 µM,1.6% (inactive)
same,inhibition,"[8]; cisplatin combo, at 5 µM",3.19%
same,inhibition,[8]; [27],-13.6%
same,inhibition,[8]; [28],24.4%
same,inhibition,"[8]; single agent, at 5 µM",-14.1%
same,inhibition,"[9]; BGB IC20 combo, at 0.005 µM",-18%
same,inhibition,"[9]; BGB IC40 combo, at 0.005 µM",-35.6%
same,inhibition,"[9]; BGB IC40 combo, at 0.05 µM",0.746%
same,inhibition,[9]; at 0.5 µM,-34.7% (inactive)
same,inhibition,"[9]; cisplatin combo, at 0.05 µM",-4.27%
same,inhibition,"[9]; cisplatin combo, at 0.5 µM",-45.9%
same,inhibition,"[9]; cisplatin combo, at 5 µM",-23.5%
same,inhibition,"[9]; measured here: 5 uM single agent, at 5 µM",-11.4%
same,inhibition,[10]; at 0.5 µM,-23.9% (inactive)
same,inhibition,[10]; [26],-37.5%
same,inhibition,[10]; [29],-9.6%
same,inhibition,[10]; [30],54.5%
same,inhibition,[11]; at 0.5 µM,-15.1% (inactive)
same,inhibition,"[11]; measured here: with BGB IC20, at 0.5 µM",-10.2%
same,inhibition,"[11]; measured here: with BGB IC20, at 5 µM",1.89%
same,inhibition,"[11]; measured here: with cisplatin IC20, at 0.5 µM",-20.9%
same,inhibition,"[11]; measured here: with cisplatin IC20, at 5 µM",-16.5%
same,inhibition,"[11]; single agent, at 5 µM",-8.5%
same,inhibition,[12]; at 0.5 µM,-65.5% (inactive)
same,inhibition,"[12]; measured here: combination with BGB at IC20, at 0.5 µM",-72.7%
same,inhibition,"[12]; measured here: combination with cisplatin at IC20, at 0.5 µM",-82.6%
same,inhibition,[13]; at 0.5 µM,-11.5% (inactive)
same,inhibition,"[13]; measured here: combo with BGB at IC20, at 0.5 µM",-10.4%
same,inhibition,"[13]; measured here: combo with cisplatin at IC20, at 0.5 µM",-13.5%
same,inhibition,[14]; at 0.5 µM,-6.23% (inactive)
same,inhibition,"[14]; measured here: inhibition with BGB combination, at 0.05 µM",-27.4%
same,inhibition,"[14]; measured here: inhibition with cisplatin combination, at 0.05 µM",-17%
same,inhibition,[15]; at 0.5 µM,-23.4% (inactive)
same,inhibition,[15]; [29],-14.6%
same,inhibition,[15]; [30],-37.5%
same,inhibition,[16]; at 0.5 µM,-25.3% (inactive)
same,inhibition,"[16]; measured here: BGB combination, at 0.5 µM",-15.4%
same,inhibition,"[16]; measured here: BGB combination, at 5 µM",-30%
same,inhibition,"[16]; measured here: cisplatin combination, at 0.5 µM",-47.1%
same,inhibition,"[16]; measured here: cisplatin combination, at 5 µM",-23.8%
same,inhibition,"[17]; BGB combination, concentration series, at 5 µM",-19.1%
same,inhibition,[17]; at 0.5 µM,-17.7% (inactive)
same,inhibition,"[17]; cisplatin combination, concentration series, at 5 µM",-9.35%
same,inhibition,[18]; at 0.5 µM,-9.91% (inactive)
same,inhibition,"[18]; measured here: combo with BGB IC20, at 0.5 µM",0.843%
same,inhibition,"[18]; measured here: combo with cisplatin IC20, at 0.5 µM",-18.4%
same,inhibition,[19]; at 0.5 µM,-26.5% (inactive)
same,inhibition,"[19]; cisplatin combination, at 0.5 µM",-23.3%
same,inhibition,"[19]; cisplatin combination, at 5 µM",-134%
same,inhibition,"[19]; measured here: BGB IC40 combination 0.05 uM, at 0.05 µM",-33.5%
same,inhibition,"[19]; single agent, at 5 µM",23.7%
same,inhibition,[20]; at 0.5 µM,-25.9% (inactive)
same,inhibition,"[20]; cisplatin combo, at 5 µM",23.7%
same,inhibition,"[20]; measured here: BGB IC40 combination, at 0.05 µM",-24.6%
same,inhibition,[20]; [29],-52.5%
same,inhibition,"[20]; single agent, at 5 µM",-3.16%
same,inhibition,[21]; at 0.5 µM,6.35% (inactive)
same,inhibition,[21]; [27],-12.9%
same,inhibition,[21]; [28],14.6%
same,inhibition,"[21]; single agent, at 0.05 µM",-34.7%
same,inhibition,"[21]; single agent, at 5 µM",-4.08%
O=C(O)CCC/C=C\C[C@@H]1[C@@H](/C=C/[C@@H](O)COc2cccc(Cl)c2)[C@H](O)C[C@@H]1O,survival,[22],113 (inactive)
same,remaining activity,[3],110% (inactive)
same,fold change,[23]; [31],0.943 (inactive) and 0.93 (inactive) and 0.921 (inactive)
same,fold change,[23]; [32],1.66 and 1.25 and 1.86
same,cell count,[23]; [33],5470 and 5960 and 8580
same,cell count,[23]; [34],5810 and 6400 and 9320
same,z-score,[6],-0.155 (inactive)
CCCCCCCCCCC(C)(C)C(=O)Nc1c(OC)cc(OC)cc1OC,inhibition,[1],-1% (inactive)
same,fluorescence ratio (interference),[2],1 (inactive)
same,remaining activity,[3],89.7% (inactive)
same,fold change,[23]; [31],1.03 (inactive) and 0.876 (inactive)
same,fold change,[23]; [32],2.03 and 1.56
same,cell count,[23]; [33],8990 and 6930
same,cell count,[23]; [34],8710 and 7910
same,outcome,[4],inactive
same,z-score,[6],-1.29 (inactive) and -0.7 (inactive)
CC[N+](CC)(CC)CC(=O)Nc1c(C)cccc1C,period change,[24],0.065 h (inactive)
same,inhibition,[1],-2% (inactive)
same,fluorescence ratio (interference),[2],1 (inactive)
same,remaining activity,[3],100% (inactive) and 106% (inactive)
same,fold fluorescence,[25],6.95 [at 145.6 µM] (inactive)
same,outcome,[4],inactive
same,z-score,[6],0.42 (inactive) and 1.23 (inactive) and 0.065 (inactive)
c1ccc(C(NCCNC(c2ccccc2)c2ccccc2)c2ccccc2)cc1,inhibition,[1],-4% (inactive)
same,fluorescence ratio (interference),[2],1 (inactive)
same,remaining activity,[3],112% (inactive)
same,fold change,[23]; [31],0.972 (inactive) and 0.853 (inactive)
same,fold change,[23]; [32],0.809 and 1.79
same,cell count,[23]; [33],5830 and 5710
same,cell count,[23]; [34],5990 and 6700
same,outcome,[4],inactive
same,z-score,[6],-1.29 (inactive) and -0.705 (inactive)
